# Measurements reported in PubChem BioAssay (EPA / NIEHS).
# Active and inactive are the calls of the source. Rule for the calls: active = hit-call score of the fitted dose curve at least 0.9, where 1 is the maximum; inactive = score below 0.9.
# Assay: CEETOX_H295R_11DCORT_noMTC: CeeTox H295R High-throughput Steroidogenesis Assay for 11-Deoxycortisol (11DCORT), maximum tolerated concentration (MTC) filtered results only (AID 2283911)
# Settings: actives raise or lower the signal
# Method in brief: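 Forskolin-primed (10 uM, 48 h) H295R adrenal cells are dosed for 48 h at 0.1% DMSO; medium 11-deoxycortisol is quantified by LC-MS/MS against a 7-point standard curve, with activity fitted in both directions versus DMSO.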
SMILES,AC50,outcome
CCOP(=S)(OCC)SCS(=O)(=O)CC,39.2 µM (active),
CCOc1ccc(C(C)(C)COCc2cccc(Oc3ccccc3)c2)cc1,13.1 µM (active),
CCOC(=O)c1ccccc1N,,inactive
CCOC(=O)c1ccccc1C(=O)OCC,,inactive

# Assay: CEETOX_H295R_OHPREG_noMTC: CeeTox H295R High-throughput Steroidogenesis Assay for OH-Pregnenolone (OHPREG), maximum tolerated concentration (MTC) filtered results only (AID 2283912)
# Settings: actives raise or lower the signal
# Method in brief: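 Steroidogenesis in H295R cells (OECD 456, modified): after 48 h forskolin priming and 48 h chemical treatment, secreted 17alpha-hydroxypregnenolone is measured by HPLC-MS/MS. Activity is fitted in both directions against DMSO; concentrations are not filtered by MTT-based MTC.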
SMILES,AC50,outcome
CCOP(=S)(OCC)SCS(=O)(=O)CC,43 µM (active),
CCOc1ccc(C(C)(C)COCc2cccc(Oc3ccccc3)c2)cc1,,inactive
CCOC(=O)c1ccccc1N,,inactive
CCOC(=O)c1ccccc1C(=O)OCC,,inactive

# Assay: CEETOX_H295R_OHPROG_noMTC: CeeTox H295R High-throughput Steroidogenesis Assay for OH-Progesterone (OHPROG), maximum tolerated concentration (MTC) filtered results only (AID 2283914)
# Settings: actives raise or lower the signal
# Method in brief: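 Forskolin 10 uM, 48 h prestim → test cmpd in DMSO (0.1% final), 48 h → medium MTBE extraction → LC-MS/MS quant of 17alpha-OH-progesterone. Bidirectional fit vs DMSO; no MTT-based MTC filtering.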
SMILES,outcome,AC50
CCOP(=S)(OCC)SCS(=O)(=O)CC,inactive,
CCOc1ccc(C(C)(C)COCc2cccc(Oc3ccccc3)c2)cc1,,13.2 µM (active)
CCOC(=O)c1ccccc1N,,41.3 µM (active)
CCOC(=O)c1ccccc1C(=O)OCC,inactive,
